# Experimental data published in PubChem BioAssay (NCATS).
# Records with an inconclusive call do not appear. A call without a number means that no potency is given here. Values without a mark were called inactive. Calls of active or inactive are those of the source. Calls follow the shape of the dose curve; as a rule, active = well fitted cell-killing curve with a large enough effect; inconclusive = small, poorly fitted or top-dose-only effect, or effect the other way; inactive = flat fitted curve, though single readings scatter.
# Assays:
# Experiment in all cases: Primary qHTS to identify gynecologic anti-cancer compounds using libraries of approved drugs and bioactive compounds (AID 1345084); also: nearly all actives have a fitted effect of over 55% in size
# C33A = settings: Gynecologic cancer cell panel viability, ATPlite luminescence, 48 h; series mostly up to 57.5 µM
# Outline: (§1)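 In this quantitative HTS, cell killing is estimated from loss of ATP-dependent luciferase light. Cells see five compound concentrations over a 48 h exposure.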
# CAOV3 = settings: Gynecologic cancer cell panel viability, ATPlite luminescence, 48 h; series mostly up to 57.5 µM
# Outline: as §1
# CASKI = settings: Gynecologic cancer cell panel viability, ATPlite luminescence, 48 h; series mostly up to 57.5 µM
# Outline: as §1
# Es-2 = settings: Gynecologic cancer cell panel viability, ATPlite luminescence, 48 h; series mostly up to 57.5 µM
# Outline: as §1
# HeLa = settings: Gynecologic cancer cell panel viability, ATPlite luminescence, 48 h; series mostly up to 57.5 µM
# Outline: as §1
# Hek293T = settings: Gynecologic cancer cell panel viability, ATPlite luminescence, 48 h, control line for the selectivity index; series mostly up to 57.5 µM
# Outline: as §1
# JEG-3 = settings: Gynecologic cancer cell panel viability, ATPlite luminescence, 48 h; series mostly up to 57.5 µM
# Outline: as §1
# OV90 = settings: Gynecologic cancer cell panel viability, ATPlite luminescence, 48 h; series mostly up to 57.5 µM
# Outline: as §1
# PA-1 = settings: Gynecologic cancer cell panel viability, ATPlite luminescence, 48 h; series mostly up to 57.5 µM
# Outline: as §1
# SKOV3 = settings: Gynecologic cancer cell panel viability, ATPlite luminescence, 48 h; series mostly up to 57.5 µM
# Outline: as §1
# Tov-21-G = settings: Gynecologic cancer cell panel viability, ATPlite luminescence, 48 h; series mostly up to 57.5 µM
# Outline: as §1
# Tov112D = settings: Gynecologic cancer cell panel viability, ATPlite luminescence, 48 h; series mostly up to 57.5 µM
# Outline: as §1
# Potency is read from the fitted curve at half-maximal effect.
smiles,measurement,setting,value
CCC[C@@H]1O[C@@H]2C[C@H]3[C@@H]4CCC5=CC(=O)C=C[C@]5(C)[C@H]4[C@@H](O)C[C@]3(C)[C@]2(C(=O)CO)O1,Potency,C33A,inactive
same,Potency,CAOV3,inactive
same,Potency,CASKI,inactive
same,Potency,Es-2,inactive
same,Potency,HeLa,inactive
same,Potency,Hek293T,inactive
same,Potency,JEG-3,inactive
same,Potency,OV90,inactive
same,Potency,PA-1,inactive
same,Potency,SKOV3,inactive
same,Potency,Tov-21-G,inactive
same,Potency,Tov112D,inactive
C[C@H]1CC(=O)Nc2cccc(-c3cnn(C(C)(C)C)c3)c2N1,Potency,C33A,inactive
same,Potency,CAOV3,inactive
same,Potency,CASKI,inactive
same,Potency,Es-2,inactive
same,Potency,HeLa,inactive
same,Potency,Hek293T,inactive
same,Potency,JEG-3,inactive
same,Potency,OV90,inactive
same,Potency,PA-1,inactive
same,Potency,SKOV3,inactive
same,Potency,Tov-21-G,inactive
same,Potency,Tov112D,inactive
O=C(O)c1cn(C2CC2)c2cc(N3C[C@@H]4C[C@H]3CN4)c(F)cc2c1=O,Potency,C33A,inactive
same,Potency,CAOV3,inactive
same,Potency,CASKI,inactive
same,Potency,Es-2,inactive
same,Potency,HeLa,inactive
same,Potency,Hek293T,inactive
same,Potency,JEG-3,inactive
same,Potency,OV90,inactive
same,Potency,PA-1,inactive
same,Potency,SKOV3,inactive
same,Potency,Tov-21-G,inactive
same,Potency,Tov112D,inactive
CC1(C)CC[C@]2(C(=O)O)[C@H](O)C[C@]3(C)C(=CCC4[C@@]5(C)CC[C@H](O[C@@H]6O[C@H](CO[C@@H]7OC[C@H](O)[C@H](O)[C@H]7O[C@@H]7OC[C@@H](O)[C@H](O)[C@H]7O)[C@@H](O)[C@H](O)[C@H]6O[C@@H]6O[C@H](CO)[C@@H](O)[C@H](O)[C@H]6O)C(C)(C)C5CC[C@]43C)[C@@H]2C1 (stereo partly drawn),"activity change, negative = cytotoxicity",C33A,-1.17% [at 11.6 µM]
same,"activity change, negative = cytotoxicity",CAOV3,-15.5% [at 11.6 µM]
same,"activity change, negative = cytotoxicity",CASKI,15.8% [at 11.6 µM]
same,"activity change, negative = cytotoxicity",Es-2,-1.47% [at 11.6 µM]
same,"activity change, negative = cytotoxicity",HeLa,4.13% [at 11.6 µM]
same,"activity change, negative = cytotoxicity",Hek293T,5.35% [at 11.6 µM]
same,"activity change, negative = cytotoxicity",JEG-3,8.72% [at 11.6 µM]
same,"activity change, negative = cytotoxicity",OV90,15.1% [at 11.6 µM]
same,"activity change, negative = cytotoxicity",PA-1,-2.35% [at 11.6 µM]
same,"activity change, negative = cytotoxicity",SKOV3,21.8% [at 11.6 µM]
same,"activity change, negative = cytotoxicity",Tov-21-G,-13.8% [at 11.6 µM]
same,"activity change, negative = cytotoxicity",Tov112D,1.64% [at 11.6 µM]
CC(C)S(=O)(=O)NC[C@H](C)c1ccc(NC(=O)c2cc(F)cc(F)c2)cc1,Potency,C33A,inactive
same,Potency,CAOV3,inactive
same,Potency,CASKI,inactive
same,Potency,Es-2,inactive
same,Potency,HeLa,inactive
same,Potency,Hek293T,inactive
same,Potency,JEG-3,inactive
same,Potency,OV90,inactive
same,Potency,PA-1,inactive
same,Potency,SKOV3,inactive
same,Potency,Tov-21-G,inactive
same,Potency,Tov112D,inactive
Nc1nc2c(c(=O)[nH]1)C[C@@H](CCc1ccc(C(=O)N[C@@H](CCC(=O)O)C(=O)O)cc1)CN2,Potency,C33A,631 nM (active)
same,Potency,CAOV3,inactive
same,Potency,CASKI,282 nM (active)
same,Potency,Es-2,282 nM (active)
same,Potency,HeLa,282 nM (active)
same,Potency,Hek293T,316 nM (active)
same,Potency,JEG-3,10000 nM (active)
same,Potency,OV90,501 nM (active)
same,Potency,PA-1,282 nM (active)
same,Potency,SKOV3,inactive
same,Potency,Tov-21-G,100 nM (active)
same,Potency,Tov112D,1260 nM (active)
Cc1cn(C2C=CC(CO)O2)c(=O)[nH]c1=O (stereo not drawn),Potency,C33A,inactive
same,Potency,CAOV3,inactive
same,Potency,CASKI,inactive
same,Potency,Es-2,inactive
same,Potency,HeLa,inactive
same,Potency,Hek293T,inactive
same,Potency,JEG-3,inactive
same,Potency,OV90,inactive
same,Potency,PA-1,inactive
same,Potency,SKOV3,inactive
same,Potency,Tov-21-G,inactive
same,Potency,Tov112D,inactive
CC[C@H](NC(=O)[C@H](CS(=O)(=O)CC1CC1)N[C@@H](c1ccc(F)cc1)C(F)(F)F)C(=O)C(=O)NC1CC1,Potency,C33A,inactive
same,Potency,CAOV3,inactive
same,Potency,CASKI,inactive
same,Potency,Es-2,inactive
same,Potency,HeLa,inactive
same,Potency,Hek293T,inactive
same,Potency,JEG-3,inactive
same,Potency,OV90,inactive
same,Potency,PA-1,inactive
same,Potency,SKOV3,inactive
same,Potency,Tov-21-G,inactive
same,Potency,Tov112D,inactive
[N-]=[N+]=N[C@]1(CO)O[C@@H](n2ccc(=O)[nH]c2=O)[C@@H](O)[C@@H]1O,Potency,C33A,inactive
same,Potency,CAOV3,inactive
same,Potency,CASKI,inactive
same,Potency,Es-2,inactive
same,Potency,HeLa,inactive
same,Potency,Hek293T,inactive
same,Potency,JEG-3,inactive
same,Potency,OV90,inactive
same,Potency,PA-1,inactive
same,Potency,SKOV3,inactive
same,Potency,Tov-21-G,inactive
same,Potency,Tov112D,inactive
CC[C@@H](O)C[C@@H]1C(C)=C[C@@H]2CCCC[C@@H]2[C@@]1(C)C(=O)O,Potency,C33A,inactive
same,Potency,CAOV3,inactive
same,Potency,CASKI,inactive
same,Potency,Es-2,inactive
same,Potency,HeLa,inactive
same,Potency,Hek293T,inactive
same,Potency,JEG-3,inactive
same,Potency,OV90,inactive
same,Potency,PA-1,inactive
same,Potency,SKOV3,inactive
same,Potency,Tov-21-G,inactive
same,Potency,Tov112D,inactive
C=C(C)C1Cc2cc(C(=O)OC3OC(CO)C(O)C(O)C3O)ccc2O1 (stereo not drawn),Potency,C33A,inactive
same,Potency,CAOV3,inactive
same,Potency,CASKI,inactive
same,Potency,Es-2,inactive
same,Potency,HeLa,inactive
same,Potency,Hek293T,inactive
same,Potency,JEG-3,inactive
same,Potency,OV90,inactive
same,Potency,PA-1,inactive
same,Potency,SKOV3,inactive
same,Potency,Tov-21-G,inactive
same,Potency,Tov112D,inactive
CCc1cccc(CC)c1NC(=O)c1nn(C)c2c1CCc1cnc(Nc3ccc(C(=O)NC4CCN(C)CC4)cc3OC(F)(F)F)nc1-2,Potency,C33A,inactive
same,Potency,CAOV3,inactive
same,Potency,CASKI,inactive
same,Potency,Es-2,inactive
same,Potency,HeLa,inactive
same,Potency,Hek293T,inactive
same,Potency,JEG-3,inactive
same,Potency,OV90,inactive
same,Potency,PA-1,inactive
same,Potency,SKOV3,inactive
same,Potency,Tov-21-G,inactive
same,Potency,Tov112D,inactive
O=C(OC[C@H]1O[C@H](O[C@]2(CO)O[C@H](CO)[C@@H](O)[C@@H]2O)[C@H](O)[C@@H](O)[C@@H]1O)c1ccccc1,Potency,C33A,inactive
same,Potency,CAOV3,inactive
same,Potency,CASKI,inactive
same,Potency,Es-2,inactive
same,Potency,HeLa,inactive
same,Potency,Hek293T,inactive
same,Potency,JEG-3,inactive
same,Potency,OV90,inactive
same,Potency,PA-1,inactive
same,Potency,SKOV3,inactive
same,Potency,Tov-21-G,inactive
same,Potency,Tov112D,inactive
Cc1cc(=O)oc2c(C=O)c(O)ccc12,Potency,C33A,inactive
same,Potency,CAOV3,inactive
same,Potency,CASKI,inactive
same,Potency,Es-2,inactive
same,Potency,HeLa,inactive
same,Potency,Hek293T,inactive
same,Potency,JEG-3,inactive
same,Potency,OV90,inactive
same,Potency,PA-1,inactive
same,Potency,SKOV3,inactive
same,Potency,Tov-21-G,inactive
same,Potency,Tov112D,inactive
